# Inconclusive results are not listed. The source made the active and inactive calls. Unless noted, how the calls were made is not given here.
# Assays:
# [1] = yeast TOR pathway RPL19A-GFP modulators, primary screen, cell-based, S. cerevisiae, multiplex flow cytometry (AID 1862; in the data active means percent of DMSO control GFP below about 86%;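 further: lower values mimic rapamycin by blocking the RPL19A rise seen in DMSO cells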); settings: S. cerevisiae RPL19A-GFP strain, flow cytometry fluorescence, 3 h; at 10 µM; stronger effect = lower value
# [2] = modulators of MEP2-GFP levels in yeast, primary screen, S. cerevisiae, multiplex flow cytometry (AID 1867;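 active means GFP response, as percent of the DMSO control, above the screen-wide mean plus 3 SD, about 139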;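 further: median GFP channel fluorescence of barcode-gated MEP2-GFP cells measured by flow cytometry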); settings: S. cerevisiae MEP2-GFP strain, 3 h, at 10 µM, stronger effect = higher value
# [3] = modulators of CIT2-GFP expression in yeast, primary screen, S. cerevisiae, GFP fusion, multiplex flow cytometry (AID 1870;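 active means percent response above a set limit, the screen-wide mean plus 3 SD, cut at about 130% in these data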;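 further: barcoded CIT2-GFP strain pooled with four other GFP strains with rapamycin as positive control; median GFP fluorescence per well over plate mean of DMSO wells so 100% = DMSO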); settings: 3 h, at 10 µM, stronger effect = higher value
# [4] = modulators of LAP4-GFP expression in yeast, primary screen, S. cerevisiae, multiplex flow cytometry (AID 1873;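 active means GFP signal, as percent of the solvent control, above the screen mean plus 3 SD, about 149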); settings: 3 h, at 10 µM, stronger effect = higher value
# [5] = inhibitors of CD8+ T cell-vesicle binding, pilot screen, LFA-1/ICAM-1 modulator project, MLPCN validation set, flow cytometry (AID 2523;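 active means response below a set limit, under 55% cells CD8-positive and vesicle-bound, and CD8 cells' 90th-percentile brightness under 279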;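 on vesicle binding response: mean PE anti-B7-1 fluorescence of CD8+ cells relative to row control; 100% = QL9-loaded vesicles with DMSO vehicle in the same plate row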); settings: 2C mouse CD8+ T cells, at 7 µM, stronger effect = lower value; double positive events: measured here: CD8+/vesicle+ event percentage
# [6] = biological target: Integrin beta-1 (Homo sapiens) + Integrin alpha-4 (Homo sapiens) (UniProt P13612+P05556); assay: inhibition of HUTS-21 binding to VLA-4, pilot screen, VLA-4 allosteric modulator project, U937 cells, HUTS-21 mAb, flow cytometry, validation set (AID 2674;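 active means inhibition above 50%, about 3 SD of the validation set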;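 further: antibody binding induced by the VLA-4 ligand LDV present at three times its Kd; 0% = LDV ligand with antibody and no compound and 100% = antibody without LDV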); settings: HUTS-21 LIBS mAb binding, at 6.7 µM, stronger effect = higher value
# [7] = superoxide lowering in aged yeast cells, pilot screen, validation compound set (AID 2706;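 active means superoxide response below 65% of plate, a cut near 3 SD across the whole screen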;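 further: yeast exposed to compound for one week at 30 degrees C before staining; 100% = mean of all compound wells on the same plate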); settings: S. cerevisiae aging, superoxide DHE fluorescence; at 10 µM; stronger effect = lower value
# [8] = biological target: Beta-adrenergic receptor kinase 1 (Homo sapiens) (UniProt P25098); assay: GRK2 binders displacing RNA aptamer, biochemical, validation, human GRK2, bead flow cytometry (AID 488806;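 active means aptamer binding inhibition above 30%, about 3 SD of noise from non-fluorescent compounds; inactive means inhibition at or below 30%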); settings: bead-bound GRK2, FAM-aptamer displacement, at 10 µM, stronger effect = higher value
# [9] = biological target: AP-2 complex subunit beta (Homo sapiens) (UniProt P63010); assay: inhibitors of arrestin peptide binding to AP2, pilot screen, biochemical, validation set, GST-AP2 beads, flow cytometry (AID 504541;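 active means inhibition above 54%, about 3 SD of non-fluorescent compounds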;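 further: AP2 carries R879A mutation and is captured from E. coli lysate; bead-bound FITC arrestin peptide fluorescence measuring arrestin peptide binding to AP2; 0% = DMSO wells and 100% = excess unlabeled arrestin peptide control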); settings: FITC arrestin peptide, at 10 µM, stronger effect = higher value
# [10] = yeast V-ATPase proton transport modulators, S. cerevisiae, pHLuorin, HTS validation (AID 504600; in the data active means response above about 15%;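 further: plate controls were DMSO for no effect and reference compound for full effect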); settings: S. cerevisiae pHLuorin cytosolic pH, at 10 µM, stronger effect = higher value
# [11] = test system: anti-desmoglein-3 scFv antibody binding to human DSG3; assay: inhibitors of anti-DSG3 scFv binding to DSG3, pilot screen, biochemical, validation compound set, bead-based, flow cytometry (AID 588368;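 active means binding below the plate cutoff, the plate median minus 3 SD, with a reading above zero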;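 further: signal is the median channel fluorescence of bead-bound GFP antibody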); settings: Protein G beads, DSG3-Fc, scFv-GFP binding, at 10 µM, stronger effect = lower value
# [12] = test system: Botulinum neurotoxin type F light chain protease (Clostridium botulinum); assay: Botulinum neurotoxin type F light chain protease inhibition, multiplex microsphere flow cytometry, validation set (AID 588459); settings: multiplex microsphere protease substrate cleavage assay, at 10 µM, stronger effect = higher value
# [13] = biological target: Botulinum neurotoxin type A (Clostridium botulinum) (UniProt P0DPI0); assay: BoNT/A light chain protease inhibitors, biochemical, multiplex microsphere flow cytometry, validation set (AID 588460); settings: at 10 µM, stronger effect = higher value
# [14] = biological target: Lethal factor (Bacillus anthracis) (UniProt P15917); assay: Lethal factor protease inhibitors, Bacillus anthracis, multiplex microsphere cleavage assay, validation set (AID 588461); settings: flow cytometry, at 10 µM, stronger effect = higher value
# [15] = inhibitors of fungal efflux pumps CDR1, CDR2, MDR1, pilot screen, validation compound set, multiplex, phenotypic (AID 588506;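 active means efflux inhibition above 0.42, the validation set average plus 4 SD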;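 further: Nile Red retained in cells so higher fluorescence means more efflux inhibition; 0 = negative control wells and 1 = enniatin B 25 µM full block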); settings: S. cerevisiae pump-expressing triplex, Nile Red efflux flow cytometry; at 10 µM; stronger effect = higher value
# [16] = biological target: ATP-binding cassette sub-family B member 6 (Homo sapiens) (UniProt Q9NP58); assay: ABCB6 transporter inhibitors, pilot screen, K562-ABCB6 cells, flow cytometry, validation set (AID 588550;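 active means inhibition above the screen-wide mean plus 3 SD, about 51%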;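 further: 0% = DMSO wells and 100% = benzethonium chloride 70 µM positive control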); settings: K562-ABCB6 porphyrin accumulation, 1 h, at 10 µM, stronger effect = higher value
# [17] = promoters of myeloid differentiation in arrested cells, primary screen, cell-based, GFP/MAC1 double positive, flow cytometry, validation set (AID 588685;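 active means differentiation response of at least 50%, scaled between solvent and reference control, from cells with both markers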;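 further: compound exposure lasts four days before antibody staining and flow analysis; 0% = DMSO wells and 100% = 5 µM fulvestrant positive control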); settings: ER-HoxA9 marrow cells, stronger effect = higher value
# [18] = RPL19A-GFP modulators, yeast TOR pathway, confirmation, cell-based, S. cerevisiae, flow cytometry, cherry picks, mother/daughter gates (AID 2270;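 active means GFP response below 50% of the DMSO control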); settings: S. cerevisiae RPL19A-GFP strain, 3 h, at 10 µM, stronger effect = lower value, 100 = same GFP as DMSO wells
# [19] = LAP4-GFP expression modulators in yeast, confirmation, cell-based, cherry picks, flow cytometry, mother/daughter gates (AID 2271;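 active means GFP response above 150% of the DMSO control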;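 further: ratio of sample to DMSO plate mean so 100% equals DMSO level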); settings: S. cerevisiae LAP4-GFP strain, 3 h, at 10 µM, stronger effect = higher value
# [20] = modulators of CIT2-GFP expression in yeast, confirmation, S. cerevisiae, GFP fusion, cherry picks, mother/daughter gates (AID 2274;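 active means GFP response above 150% of the DMSO level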); settings: S. cerevisiae CIT2-GFP strain, flow cytometry, 3 h, at 10 µM, stronger effect = higher value
# [21] = measured here: daughter cell gate
# [22] = measured here: mother cell gate
# [23] = measured here: daughter cell gate response
# [24] = measured here: mother cell gate response
# Chain of Integrin beta-1 (Homo sapiens) + Integrin alpha-4 (Homo sapiens) (P05556 whole entry, looked up): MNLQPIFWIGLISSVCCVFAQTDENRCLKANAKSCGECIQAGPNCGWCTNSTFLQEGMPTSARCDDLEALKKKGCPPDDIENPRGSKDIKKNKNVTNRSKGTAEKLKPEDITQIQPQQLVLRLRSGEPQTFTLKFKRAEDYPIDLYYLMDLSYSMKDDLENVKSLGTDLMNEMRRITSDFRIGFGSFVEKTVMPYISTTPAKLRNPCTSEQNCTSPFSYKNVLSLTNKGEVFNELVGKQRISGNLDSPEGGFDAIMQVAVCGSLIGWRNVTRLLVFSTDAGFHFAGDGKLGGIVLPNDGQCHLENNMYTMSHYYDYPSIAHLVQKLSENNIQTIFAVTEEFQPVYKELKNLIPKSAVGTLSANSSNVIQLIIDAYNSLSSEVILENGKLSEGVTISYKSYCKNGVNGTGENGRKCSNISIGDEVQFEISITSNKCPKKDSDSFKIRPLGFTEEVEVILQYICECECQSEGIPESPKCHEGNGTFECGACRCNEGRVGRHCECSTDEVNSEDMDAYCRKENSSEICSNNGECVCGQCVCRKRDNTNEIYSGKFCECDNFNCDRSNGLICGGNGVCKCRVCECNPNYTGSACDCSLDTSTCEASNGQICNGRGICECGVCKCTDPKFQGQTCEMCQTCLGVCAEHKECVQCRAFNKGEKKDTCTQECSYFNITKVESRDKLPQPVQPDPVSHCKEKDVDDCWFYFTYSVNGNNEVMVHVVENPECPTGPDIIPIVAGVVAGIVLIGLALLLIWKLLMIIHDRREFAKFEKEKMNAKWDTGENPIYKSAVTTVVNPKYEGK
# Chain of Integrin beta-1 (Homo sapiens) + Integrin alpha-4 (Homo sapiens) (P13612 whole entry, looked up): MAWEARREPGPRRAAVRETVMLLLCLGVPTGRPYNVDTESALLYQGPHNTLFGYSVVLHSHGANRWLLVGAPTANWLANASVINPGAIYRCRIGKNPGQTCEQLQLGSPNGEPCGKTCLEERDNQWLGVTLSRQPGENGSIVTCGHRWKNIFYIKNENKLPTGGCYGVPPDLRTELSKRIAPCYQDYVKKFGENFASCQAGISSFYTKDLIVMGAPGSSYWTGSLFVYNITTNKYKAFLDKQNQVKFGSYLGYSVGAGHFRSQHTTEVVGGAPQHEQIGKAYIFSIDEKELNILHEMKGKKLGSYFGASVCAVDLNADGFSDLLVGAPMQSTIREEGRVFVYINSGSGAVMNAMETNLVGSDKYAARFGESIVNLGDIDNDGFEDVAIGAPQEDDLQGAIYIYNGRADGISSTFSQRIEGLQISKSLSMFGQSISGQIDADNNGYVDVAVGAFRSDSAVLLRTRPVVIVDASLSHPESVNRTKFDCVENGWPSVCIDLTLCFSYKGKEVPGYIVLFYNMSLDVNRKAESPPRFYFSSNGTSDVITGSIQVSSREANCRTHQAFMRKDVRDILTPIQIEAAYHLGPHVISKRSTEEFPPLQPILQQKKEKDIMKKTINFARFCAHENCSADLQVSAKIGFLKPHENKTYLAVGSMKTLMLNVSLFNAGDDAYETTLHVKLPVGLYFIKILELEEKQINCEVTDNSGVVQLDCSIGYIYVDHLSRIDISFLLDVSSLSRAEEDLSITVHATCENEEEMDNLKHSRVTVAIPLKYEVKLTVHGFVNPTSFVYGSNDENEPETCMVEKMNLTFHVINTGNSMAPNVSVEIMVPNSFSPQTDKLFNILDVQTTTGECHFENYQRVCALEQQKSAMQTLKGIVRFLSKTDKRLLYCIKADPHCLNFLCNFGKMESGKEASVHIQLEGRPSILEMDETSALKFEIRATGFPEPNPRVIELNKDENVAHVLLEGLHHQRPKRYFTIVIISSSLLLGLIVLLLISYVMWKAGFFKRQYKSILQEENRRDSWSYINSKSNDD
# Chain of AP-2 complex subunit beta (Homo sapiens) (P63010 whole entry, looked up, one chain of several): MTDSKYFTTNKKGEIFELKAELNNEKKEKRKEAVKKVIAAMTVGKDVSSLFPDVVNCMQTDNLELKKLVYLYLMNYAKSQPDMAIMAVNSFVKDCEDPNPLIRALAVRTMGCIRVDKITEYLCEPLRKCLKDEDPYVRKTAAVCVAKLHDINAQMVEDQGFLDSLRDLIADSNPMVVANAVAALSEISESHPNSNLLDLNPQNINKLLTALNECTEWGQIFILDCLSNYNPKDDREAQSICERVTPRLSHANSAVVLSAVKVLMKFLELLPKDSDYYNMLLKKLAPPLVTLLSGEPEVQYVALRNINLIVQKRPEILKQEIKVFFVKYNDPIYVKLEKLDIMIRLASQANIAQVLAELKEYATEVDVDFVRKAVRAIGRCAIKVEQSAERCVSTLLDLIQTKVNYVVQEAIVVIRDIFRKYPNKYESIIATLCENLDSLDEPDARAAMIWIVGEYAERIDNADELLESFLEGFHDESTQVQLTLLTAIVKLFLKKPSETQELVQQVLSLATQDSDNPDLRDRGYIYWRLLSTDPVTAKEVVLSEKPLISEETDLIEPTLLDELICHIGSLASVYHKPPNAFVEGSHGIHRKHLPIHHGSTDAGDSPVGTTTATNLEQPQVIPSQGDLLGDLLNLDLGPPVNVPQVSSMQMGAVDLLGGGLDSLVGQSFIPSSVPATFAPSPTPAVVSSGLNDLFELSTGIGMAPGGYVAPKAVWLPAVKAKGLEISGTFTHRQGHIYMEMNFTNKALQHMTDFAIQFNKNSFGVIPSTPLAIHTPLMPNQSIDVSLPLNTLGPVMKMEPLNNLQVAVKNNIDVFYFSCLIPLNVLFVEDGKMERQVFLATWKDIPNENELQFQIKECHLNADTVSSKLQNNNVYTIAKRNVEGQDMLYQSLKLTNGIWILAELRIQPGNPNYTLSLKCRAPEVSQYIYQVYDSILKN
# Chain of Lethal factor (Bacillus anthracis) (P15917 whole entry, looked up): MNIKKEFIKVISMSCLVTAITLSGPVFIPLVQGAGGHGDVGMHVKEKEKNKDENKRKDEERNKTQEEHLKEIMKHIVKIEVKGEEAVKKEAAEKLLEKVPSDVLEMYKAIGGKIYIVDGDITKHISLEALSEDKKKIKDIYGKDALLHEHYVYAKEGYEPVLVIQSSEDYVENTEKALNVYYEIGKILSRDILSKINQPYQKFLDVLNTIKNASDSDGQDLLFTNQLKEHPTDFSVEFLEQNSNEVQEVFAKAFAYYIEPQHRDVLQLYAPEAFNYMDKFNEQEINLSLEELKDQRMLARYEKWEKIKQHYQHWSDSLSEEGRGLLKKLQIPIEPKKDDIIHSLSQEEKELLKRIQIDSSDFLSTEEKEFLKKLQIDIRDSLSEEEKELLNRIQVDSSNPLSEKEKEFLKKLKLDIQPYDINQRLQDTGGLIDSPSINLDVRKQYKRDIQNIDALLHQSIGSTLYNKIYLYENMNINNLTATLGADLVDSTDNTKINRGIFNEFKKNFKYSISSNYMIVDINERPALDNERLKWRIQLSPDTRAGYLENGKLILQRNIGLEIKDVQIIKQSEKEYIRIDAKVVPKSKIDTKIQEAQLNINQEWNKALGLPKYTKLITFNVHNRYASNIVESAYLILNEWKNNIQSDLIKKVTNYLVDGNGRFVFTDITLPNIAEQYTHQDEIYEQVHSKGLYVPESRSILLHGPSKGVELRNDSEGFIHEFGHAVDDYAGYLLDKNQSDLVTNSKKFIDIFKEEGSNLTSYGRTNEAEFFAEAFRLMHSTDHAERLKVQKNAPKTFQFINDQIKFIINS
# Chain of Beta-adrenergic receptor kinase 1 (Homo sapiens) (P25098 whole entry, looked up): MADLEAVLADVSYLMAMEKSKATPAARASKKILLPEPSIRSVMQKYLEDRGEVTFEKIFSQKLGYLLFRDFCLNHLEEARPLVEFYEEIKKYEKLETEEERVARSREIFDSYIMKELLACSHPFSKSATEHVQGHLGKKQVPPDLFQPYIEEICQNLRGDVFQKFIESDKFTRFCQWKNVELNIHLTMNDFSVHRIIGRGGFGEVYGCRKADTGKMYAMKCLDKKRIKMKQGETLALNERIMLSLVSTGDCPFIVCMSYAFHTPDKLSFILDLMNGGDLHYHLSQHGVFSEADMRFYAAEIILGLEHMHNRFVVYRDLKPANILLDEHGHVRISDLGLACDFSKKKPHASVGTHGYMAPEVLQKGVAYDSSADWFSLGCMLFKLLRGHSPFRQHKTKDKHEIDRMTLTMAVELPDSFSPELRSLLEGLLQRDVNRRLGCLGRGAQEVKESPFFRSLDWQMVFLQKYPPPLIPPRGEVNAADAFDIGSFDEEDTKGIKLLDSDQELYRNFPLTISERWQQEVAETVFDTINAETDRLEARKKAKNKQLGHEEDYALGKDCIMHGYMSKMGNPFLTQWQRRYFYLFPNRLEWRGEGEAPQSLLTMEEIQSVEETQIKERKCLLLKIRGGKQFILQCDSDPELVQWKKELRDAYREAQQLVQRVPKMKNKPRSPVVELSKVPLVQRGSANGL
smiles,measurement,setting,value
CN(C)[C@@H]1C(=O)C(C(N)=O)=C(O)[C@@]2(O)C(=O)C3=C(O)c4c(O)cccc4[C@@](C)(O)[C@H]3[C@H](O)[C@@H]12,percent of DMSO control GFP,[1],102% (inactive)
same,GFP response vs DMSO,[2],98.9% (inactive)
same,percent response of DMSO control,[3],105% (inactive)
same,GFP response vs DMSO,[4],97.4% (inactive)
same,double positive events,[5],56.9%
same,vesicle binding response,[5],155% (inactive)
same,inhibition,[6],6.29% (inactive)
same,superoxide response (% of plate),[7],99.8% (inactive)
same,aptamer binding inhibition,[8],26% (inactive)
same,inhibition,[9],34.2% (inactive)
same,response,[10],4.02% (inactive)
same,binding (% of control),[11],87.9% (inactive)
same,inhibition,[12],-9.4% (inactive)
same,inhibition,[13],-5.3% (inactive)
same,inhibition,[14],-12.6% (inactive)
same,efflux inhibition (fraction of control),[15],-0.31 (inactive)
same,inhibition,[16],3% (inactive)
same,differentiation response,[17],-18% (inactive)
O=C1NC(=O)N(CCc2ccc(F)cc2)C(=O)/C1=C/c1cccs1,GFP response vs DMSO,[18],97% (inactive)
same,GFP response vs DMSO,[18]; [21],95%
same,GFP response vs DMSO,[18]; [22],94.1%
same,GFP response relative to DMSO,[19],152% (active)
same,GFP response relative to DMSO,[19]; [23],142%
same,GFP response relative to DMSO,[19]; [24],155%
same,"GFP response, % of DMSO",[20],81% (inactive)
same,"GFP response, % of DMSO",[20]; [21],85.7%
same,"GFP response, % of DMSO",[20]; [22],72.8%
CCN1C(=O)NC(=O)/C(=C\c2cn(CC(=O)N3CCCC3)c3ccccc23)C1=O,GFP response vs DMSO,[18],97.3% (inactive)
same,GFP response vs DMSO,[18]; [21],97.3%
same,GFP response vs DMSO,[18]; [22],96.9%
same,GFP response relative to DMSO,[19],102% (inactive)
same,GFP response relative to DMSO,[19]; [23],102%
same,GFP response relative to DMSO,[19]; [24],102%
same,"GFP response, % of DMSO",[20],100% (inactive)
same,"GFP response, % of DMSO",[20]; [21],101%
same,"GFP response, % of DMSO",[20]; [22],100%
Fc1ccc(C(OCCN2CCCC2)c2ccc(Br)cc2)cc1 (stereo unspecified),percent of DMSO control GFP,[1],98.8% (inactive)
same,GFP response vs DMSO,[2],98.5% (inactive)
same,percent response of DMSO control,[3],93.9% (inactive)
same,GFP response vs DMSO,[4],109% (inactive)
same,double positive events,[5],69.4%
same,vesicle binding response,[5],310% (inactive)
same,inhibition,[6],-4.52% (inactive)
same,superoxide response (% of plate),[7],94.6% (inactive)
same,aptamer binding inhibition,[8],-9% (inactive)
same,inhibition,[9],-3.21% (inactive)
same,response,[10],0.75% (inactive)
same,binding (% of control),[11],103% (inactive)
same,inhibition,[12],5.6% (inactive)
same,inhibition,[13],-0.6% (inactive)
same,inhibition,[14],3% (inactive)
same,efflux inhibition (fraction of control),[15],0.84 (active)
same,inhibition,[16],7% (inactive)
same,differentiation response,[17],16.8% (inactive)
CCN(CC)c1ccc(C=C2C(=O)NC(=S)NC2=O)cc1,GFP response vs DMSO,[18],94.7% (inactive)
same,GFP response vs DMSO,[18]; [21],90.2%
same,GFP response vs DMSO,[18]; [22],90%
same,GFP response relative to DMSO,[19],128% (inactive)
same,GFP response relative to DMSO,[19]; [23],116%
same,GFP response relative to DMSO,[19]; [24],131%
same,"GFP response, % of DMSO",[20],94.4% (inactive)
same,"GFP response, % of DMSO",[20]; [21],95.8%
same,"GFP response, % of DMSO",[20]; [22],84.8%
CCN1CC2(COC(=O)c3ccccc3N)CCC(OC)C34C5CC6C(OC)CC(O)(C5C6OC)C(O)(C(OC)C23)C14 (stereo unspecified),percent of DMSO control GFP,[1],91.1% (inactive)
same,GFP response vs DMSO,[2],120% (inactive)
same,percent response of DMSO control,[3],96.6% (inactive)
same,GFP response vs DMSO,[4],86.4% (inactive)
same,double positive events,[5],68.8%
same,vesicle binding response,[5],247% (inactive)
same,inhibition,[6],5.49% (inactive)
same,superoxide response (% of plate),[7],99.8% (inactive)
same,aptamer binding inhibition,[8],2% (inactive)
same,inhibition,[9],4.65% (inactive)
same,response,[10],5.45% (inactive)
same,binding (% of control),[11],101% (inactive)
same,inhibition,[12],1.9% (inactive)
same,inhibition,[13],0.1% (inactive)
same,inhibition,[14],-9.8% (inactive)
same,efflux inhibition (fraction of control),[15],-0.42 (inactive)
same,inhibition,[16],8% (inactive)
same,differentiation response,[17],9.83% (inactive)
